Source: PMC7862700, “An all-to-all approach to the identification of sequence-specific readers for epigenetic DNA modifications on cytosine”

Each sequence was assayed against SPIB (Homo sapiens, UniProt Q01892 1-262) (assay: DAPPL (digital affinity profiling via proximity ligation, sequencing); 10 mM Tris-HCl pH 7.5, 50 mM NaCl, 1 mM DTT, 4% glycerol, room temperature, 30 min; GST-TFs on glutathione beads, 16-mer random dsDNA library, 0.1% formaldehyde crosslink after washing; high values mean tight binding). Conditions: protein: recombinant; tags: N-terminal GST; dsDNA, one strand shown.
SPIB, sequence (Q01892 whole entry, the tested form may be a part): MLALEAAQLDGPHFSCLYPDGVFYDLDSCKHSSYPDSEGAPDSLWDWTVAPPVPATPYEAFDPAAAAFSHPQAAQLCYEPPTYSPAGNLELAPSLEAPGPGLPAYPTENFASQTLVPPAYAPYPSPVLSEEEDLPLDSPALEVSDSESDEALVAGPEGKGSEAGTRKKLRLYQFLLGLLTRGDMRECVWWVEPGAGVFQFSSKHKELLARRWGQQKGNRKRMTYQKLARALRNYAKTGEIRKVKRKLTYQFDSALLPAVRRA
Procedure, shortened: (§1)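 After expression in yeast as GST fusions, human transcription factors were bound to glutathione beads, DNA-barcoded and mixed with a tag-only sample. The pools were incubated with 200 nmole of a 16-mer random double-stranded DNA library in Tris/NaCl/DTT/glycerol buffer (30 min, room temperature), washed and crosslinked with 0.1% formaldehyde. Proximity ligation with BsaI/T4 ligase ran for 1 h at 37 °C, before PCR amplification and sequencing on an Illumina NextSeq500. Binding signal is a hexamer's read frequency for a factor divided by its frequency for the tag-only sample.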

Sequence	binding signal
ATGATC	1.18 fold enrichment (6-mer frequency, TF over GST control)
TGTTTG	1.42 fold enrichment (6-mer frequency, TF over GST control)
CCTCTC	1.44 fold enrichment (6-mer frequency, TF over GST control)
GCAAAT	1.14 fold enrichment (6-mer frequency, TF over GST control)
TAAGGT	1.07 fold enrichment (6-mer frequency, TF over GST control)
CTACAA	1.15 fold enrichment (6-mer frequency, TF over GST control)
CTTCTA	1.48 fold enrichment (6-mer frequency, TF over GST control)
CTTTAA	1.19 fold enrichment (6-mer frequency, TF over GST control)
TACGCC	1.18 fold enrichment (6-mer frequency, TF over GST control)
AGTAAT	1.1 fold enrichment (6-mer frequency, TF over GST control)
TGGTTC	1.37 fold enrichment (6-mer frequency, TF over GST control)
GCTGTT	1.03 fold enrichment (6-mer frequency, TF over GST control)
TTCTTG	1.39 fold enrichment (6-mer frequency, TF over GST control)
CCAAAC	1.06 fold enrichment (6-mer frequency, TF over GST control)
ATTATC	1.27 fold enrichment (6-mer frequency, TF over GST control)
ATGTCA	1.19 fold enrichment (6-mer frequency, TF over GST control)
AATCCG	1.68 fold enrichment (6-mer frequency, TF over GST control)
AATGAA	1.2 fold enrichment (6-mer frequency, TF over GST control)
CTCGAA	1.12 fold enrichment (6-mer frequency, TF over GST control)
TTCGAG	1.31 fold enrichment (6-mer frequency, TF over GST control)

Sequence	binding signal
ATGCAC	1.34 fold enrichment (6-mer frequency, TF over GST control)
TTGCGG	1.2 fold enrichment (6-mer frequency, TF over GST control)
GTTCAA	1.19 fold enrichment (6-mer frequency, TF over GST control)
TGTATT	1.28 fold enrichment (6-mer frequency, TF over GST control)
CGTATC	1.2 fold enrichment (6-mer frequency, TF over GST control)
CGACCG	1.07 fold enrichment (6-mer frequency, TF over GST control)
ACCATC	1.07 fold enrichment (6-mer frequency, TF over GST control)
AAATAG	1.15 fold enrichment (6-mer frequency, TF over GST control)
AAGTCA	1.11 fold enrichment (6-mer frequency, TF over GST control)
TAACTT	1.43 fold enrichment (6-mer frequency, TF over GST control)
TCTGTA	1.19 fold enrichment (6-mer frequency, TF over GST control)
CCCTGC	1.16 fold enrichment (6-mer frequency, TF over GST control)
CCGTCA	1.2 fold enrichment (6-mer frequency, TF over GST control)
GGTTCC	1.59 fold enrichment (6-mer frequency, TF over GST control)
TCCAAA	1.17 fold enrichment (6-mer frequency, TF over GST control)
TACACA	1.23 fold enrichment (6-mer frequency, TF over GST control)
TAAATA	1.35 fold enrichment (6-mer frequency, TF over GST control)
TATAAC	1.39 fold enrichment (6-mer frequency, TF over GST control)
TAGGCT	1.1 fold enrichment (6-mer frequency, TF over GST control)
TGCCGA	1.18 fold enrichment (6-mer frequency, TF over GST control)

What follows are sequences tested against T1, ELK3 (Homo sapiens, UniProt P41970 1-407) in the same assay as above. Conditions: protein: recombinant; tags: N-terminal GST; dsDNA, one strand shown.
T1 sequence: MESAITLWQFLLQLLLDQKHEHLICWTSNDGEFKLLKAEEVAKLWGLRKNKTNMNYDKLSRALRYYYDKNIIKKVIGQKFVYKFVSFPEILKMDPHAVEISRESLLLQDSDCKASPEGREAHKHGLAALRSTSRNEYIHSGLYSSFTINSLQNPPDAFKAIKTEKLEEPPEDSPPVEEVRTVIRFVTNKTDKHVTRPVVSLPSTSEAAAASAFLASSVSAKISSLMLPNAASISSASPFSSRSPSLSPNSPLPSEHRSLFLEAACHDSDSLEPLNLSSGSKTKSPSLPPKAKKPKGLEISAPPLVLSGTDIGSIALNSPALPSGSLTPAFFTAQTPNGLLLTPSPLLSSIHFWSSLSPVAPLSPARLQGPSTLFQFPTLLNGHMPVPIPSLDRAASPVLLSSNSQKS
Procedure, shortened: as §1

Sequence	binding signal
ATGATC	1.31 fold enrichment (6-mer frequency, TF over GST control)
TGTTTG	1.29 fold enrichment (6-mer frequency, TF over GST control)
CCTCTC	1.44 fold enrichment (6-mer frequency, TF over GST control)
GCAAAT	1.01 fold enrichment (6-mer frequency, TF over GST control)
TAAGGT	1.13 fold enrichment (6-mer frequency, TF over GST control)
CTACAA	1.03 fold enrichment (6-mer frequency, TF over GST control)
CTTCTA	1.34 fold enrichment (6-mer frequency, TF over GST control)
CTTTAA	1.28 fold enrichment (6-mer frequency, TF over GST control)
TACGCC	1.23 fold enrichment (6-mer frequency, TF over GST control)
AGTAAT	1.12 fold enrichment (6-mer frequency, TF over GST control)
TGGTTC	1.32 fold enrichment (6-mer frequency, TF over GST control)
GCTGTT	1.04 fold enrichment (6-mer frequency, TF over GST control)
TTCTTG	1.35 fold enrichment (6-mer frequency, TF over GST control)
CCAAAC	1.15 fold enrichment (6-mer frequency, TF over GST control)
ATTATC	1.32 fold enrichment (6-mer frequency, TF over GST control)
ATGTCA	1.02 fold enrichment (6-mer frequency, TF over GST control)
AATCCG	1.5 fold enrichment (6-mer frequency, TF over GST control)
AATGAA	1.26 fold enrichment (6-mer frequency, TF over GST control)
CTCGAA	1.21 fold enrichment (6-mer frequency, TF over GST control)
TTCGAG	1.3 fold enrichment (6-mer frequency, TF over GST control)

Sequence	binding signal
ATGCAC	1.34 fold enrichment (6-mer frequency, TF over GST control)
TTGCGG	1.26 fold enrichment (6-mer frequency, TF over GST control)
GTTCAA	1.13 fold enrichment (6-mer frequency, TF over GST control)
TGTATT	1.43 fold enrichment (6-mer frequency, TF over GST control)
CGTATC	1.21 fold enrichment (6-mer frequency, TF over GST control)
CGACCG	1.21 fold enrichment (6-mer frequency, TF over GST control)
ACCATC	1.24 fold enrichment (6-mer frequency, TF over GST control)
AAATAG	1.08 fold enrichment (6-mer frequency, TF over GST control)
AAGTCA	1.28 fold enrichment (6-mer frequency, TF over GST control)
TAACTT	1.27 fold enrichment (6-mer frequency, TF over GST control)
TCTGTA	1.2 fold enrichment (6-mer frequency, TF over GST control)
CCCTGC	1.18 fold enrichment (6-mer frequency, TF over GST control)
CCGTCA	1.15 fold enrichment (6-mer frequency, TF over GST control)
GGTTCC	1.52 fold enrichment (6-mer frequency, TF over GST control)
TCCAAA	1.17 fold enrichment (6-mer frequency, TF over GST control)
TACACA	1.18 fold enrichment (6-mer frequency, TF over GST control)
TAAATA	1.33 fold enrichment (6-mer frequency, TF over GST control)
TATAAC	1.18 fold enrichment (6-mer frequency, TF over GST control)
TAGGCT	1.26 fold enrichment (6-mer frequency, TF over GST control)
TGCCGA	1.1 fold enrichment (6-mer frequency, TF over GST control)
